Source: PubChem BioAssay (Tox21)
“And” between values parts separate entries of the source, which are not always exact repeats. Equal entries are not always repeated. Records with an inconclusive call do not appear. Where a call stands in place of a potency, no number is given. Some structures have more than one record in an assay (separate samples or runs), and their calls can disagree. The source made the active and inactive calls. Unless noted, calls come from the whole dose curve; as a rule, active = well fitted cell-killing curve with a large enough effect in the repeat runs; inconclusive = weak or mixed curves, or effect the other way; inactive = no such curve, though single readings can be large or run the other way.

Test: qHTS assay to identify small molecule antagonists of the sonic hedgehog signaling (Shh) pathway - cell viability counter screen (AID 1259367); note: nearly all actives have a fitted effect of over 55% in size; note: potency is the fitted concentration of half-maximal effect
Details: NIH/3T3 Gli1-Luc viability, CellTiter-Fluor, 24 h; series mostly up to 92.4 µM
Outline: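 Conditioned medium drove Shh signaling in 3T3 Gli1-Luc cells exposed to compounds at 37C and 5% CO2. Viability was determined from CellTiter-Fluor fluorescence, with reagent incubated 1 hr after 23 hr of treatment.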

| SMILES | Potency |
| --- | --- |
| Cc1cc(C)c(/C=C2\C(=O)Nc3ccccc32)[nH]1 | inactive |
| CCCCC(CC)CN1CN(CC(CC)CCCC)CC(C)(N)C1 (stereo not drawn) | inactive |
| COC1=C(OC)C(=O)C(CCCCCCCCCCO)=C(C)C1=O | inactive |
| Cc1cc(=O)oc2cc(O)cc(O)c12 | inactive |
| CC(=O)c1ccc(C(C)=O)cc1 | inactive |
| NC(=S)NC(N)=S | inactive |
| CC(=O)OCC=C(C)C | inactive |
| O=C(/C=C/c1ccccc1)OC/C=C/c1ccccc1 | inactive |
| Cc1c2ccccc2c(C)c2c1ccc1ccccc12 | inactive and 61.1 µM (active) |
| CCCCCCCC/C=C\CCCCCCCCN | inactive |
| CN(C)CCN1CCN(c2cccc(Cl)c2)C1=O | inactive |
| CCCCCCCCCCOC(=O)c1ccccc1C(=O)OCCCCCCCC | inactive |
| CC(C)OC(=O)C(O)(CC(=O)O)CC(=O)O | inactive |
| O=S(=O)(O)c1ccc(Nc2nc(Nc3ccc(/C=C/c4ccc(Nc5nc(Nc6ccc(S(=O)(=O)O)cc6)nc(N(CCO)CCO)n5)cc4S(=O)(=O)O)c(S(=O)(=O)O)c3)nc(N(CCO)CCO)n2)cc1 | inactive |
| Cc1cccc(C)c1NC(=O)c1ccc(N)cc1 | inactive |
| CCOC(=O)NNc1ccc(N(CC)CC(C)O)nn1 (stereo not drawn) | inactive |
| CC1(C)[C@@H](O)CC[C@]2(C)[C@H]3C(=O)C=C4[C@@H]5C[C@@](C)(C(=O)O)CC[C@]5(C)CC[C@@]4(C)[C@]3(C)CC[C@@H]12 | inactive |
| O=C(O)Cc1ccccc1Nc1c(Cl)cccc1Cl | inactive |

| SMILES | Potency |
| --- | --- |
| c1ccsc1 | inactive |
| NC(=O)c1cccc([N+](=O)[O-])c1 | inactive |
| CCc1cccc(CC)c1NC(=O)CN(CC(=O)O)CC(=O)O | inactive |
| Clc1sc(Cl)c(Cl)c1Cl | inactive |
| CCN(CC)c1ccc2c(-c3ccc(S(=O)(=O)O)cc3S(=O)(=O)[O-])c3ccc(=[N+](CC)CC)cc-3oc2c1 | 11.2 µM (active) |
| OC[C@H]1O[C@H](O[C@H]2O[C@H](CO)[C@@H](O)[C@H](O)[C@H]2O)[C@H](O)[C@@H](O)[C@@H]1O | inactive |
| CC(CO)Oc1ccccc1 (stereo not drawn) | inactive |
| COc1c(C)c2c(c(O)c1C/C=C(\C)CCC(=O)OCCN1CCOCC1)C(=O)OC2 | inactive |
| CCCc1ccc(OCC(=O)N2CCN(C(=O)COc3ccc(CCC)cc3OC)CC2)c(OC)c1 | inactive |
| CN(C)Cc1ccccc1O | inactive |
| ClCCl | inactive |
| CCCCCCOC(=O)C(C)CC (stereo not drawn) | inactive |
| Cc1c(N)cccc1C(F)(F)F | inactive |
| COC(=O)Nc1nc2ccc(C(=O)c3ccccc3)cc2[nH]1 | 3.35 µM (active) |
| CCN1C(=O)c2ccccc2C1Nc1ccc(OCCN2CCCCC2)cc1 (stereo not drawn) | inactive |
| CCOc1ccc2ccccc2c1C(=O)N[C@@H]1C(=O)N2[C@@H]1SC(C)(C)[C@@H]2C(=O)O | inactive |
| Nc1ccc(C(=O)O)c(O)c1 | inactive |
| O[C@@H]([C@H](O)[C@H](O)CBr)[C@H](O)CBr | inactive |

Test: qHTS assay to identify small molecule agonists of the sonic hedgehog signaling (Shh) pathway (AID 1259368; calls by dose curve;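 note: NIH/3T3-derived 3T3Gli1-Luc cells carrying a stable Gli1-driven firefly luciferase reporter; nearly all actives have a fitted effect of over 15% in size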)
Details: NIH/3T3 Gli1-Luc reporter, luciferase, 24 h; series mostly up to 92.4 µM
Outline: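 Following a 24 hr incubation with DMSO-dissolved compounds at 37 C, 5% CO2, Gli1-Luc NIH/3T3-derived cells received luciferase reagent for 30 min at room temperature prior to luminescence measurement.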

| SMILES | Potency |
| --- | --- |
| Cc1cc(C)c(/C=C2\C(=O)Nc3ccccc32)[nH]1 | inactive |
| CCCCC(CC)CN1CN(CC(CC)CCCC)CC(C)(N)C1 (stereo not drawn) | inactive |
| COC1=C(OC)C(=O)C(CCCCCCCCCCO)=C(C)C1=O | inactive |
| Cc1cc(=O)oc2cc(O)cc(O)c12 | inactive |
| NC(=S)NC(N)=S | inactive |
| CC(=O)OCC=C(C)C | inactive |
| O=C(/C=C/c1ccccc1)OC/C=C/c1ccccc1 | inactive |
| Cc1c2ccccc2c(C)c2c1ccc1ccccc12 | inactive |
| CCCCCCCC/C=C\CCCCCCCCN | inactive |
| CC(C)=CCNc1ncnc2c1ncn2[C@@H]1O[C@H](CO)[C@@H](O)[C@H]1O | inactive |
| CC(C)OC(=O)C(O)(CC(=O)O)CC(=O)O | inactive |
| O=S(=O)(O)c1ccc(Nc2nc(Nc3ccc(/C=C/c4ccc(Nc5nc(Nc6ccc(S(=O)(=O)O)cc6)nc(N(CCO)CCO)n5)cc4S(=O)(=O)O)c(S(=O)(=O)O)c3)nc(N(CCO)CCO)n2)cc1 | inactive |
| Cc1cccc(C)c1NC(=O)c1ccc(N)cc1 | inactive |
| CCOC(=O)NNc1ccc(N(CC)CC(C)O)nn1 (stereo not drawn) | inactive |
| CC1(C)[C@@H](O)CC[C@]2(C)[C@H]3C(=O)C=C4[C@@H]5C[C@@](C)(C(=O)O)CC[C@]5(C)CC[C@@]4(C)[C@]3(C)CC[C@@H]12 | inactive |
| c1ccsc1 | inactive |

| SMILES | Potency |
| --- | --- |
| NC(=O)c1cccc([N+](=O)[O-])c1 | inactive |
| CCc1cccc(CC)c1NC(=O)CN(CC(=O)O)CC(=O)O | inactive |
| Clc1sc(Cl)c(Cl)c1Cl | inactive |
| CCN(CC)c1ccc2c(-c3ccc(S(=O)(=O)O)cc3S(=O)(=O)[O-])c3ccc(=[N+](CC)CC)cc-3oc2c1 | inactive |
| OC[C@H]1O[C@H](O[C@H]2O[C@H](CO)[C@@H](O)[C@H](O)[C@H]2O)[C@H](O)[C@@H](O)[C@@H]1O | inactive |
| CC(CO)Oc1ccccc1 (stereo not drawn) | inactive |
| COc1c(C)c2c(c(O)c1C/C=C(\C)CCC(=O)OCCN1CCOCC1)C(=O)OC2 | inactive |
| Nc1cc(Cl)c(O)c(Cl)c1 | inactive |
| CCCc1ccc(OCC(=O)N2CCN(C(=O)COc3ccc(CCC)cc3OC)CC2)c(OC)c1 | inactive |
| CN(C)Cc1ccccc1O | inactive |
| CCCCCCOC(=O)C(C)CC (stereo not drawn) | inactive |
| Cc1c(N)cccc1C(F)(F)F | inactive |
| COC(=O)Nc1nc2ccc(C(=O)c3ccccc3)cc2[nH]1 | inactive |
| CCN1C(=O)c2ccccc2C1Nc1ccc(OCCN2CCCCC2)cc1 (stereo not drawn) | inactive |
| CCOc1ccc2ccccc2c1C(=O)N[C@@H]1C(=O)N2[C@@H]1SC(C)(C)[C@@H]2C(=O)O | inactive |
| O[C@@H]([C@H](O)[C@H](O)CBr)[C@H](O)CBr | inactive |
